Results from PubChem BioAssay AID1494158 (National Center for Advancing Translational Sciences (NCATS), 2020).
Records with an inconclusive call do not appear. Calls of active or inactive are those of the source. The call rests on the fitted dose curve.

Assay: VSV-G qHTS counterscreen for inhibitors of SARS-S pseudo-typed particle cell entry
Conditions: VSV-G pseudotyped particle entry counterscreen, luciferase; series mostly up to 57.1 µM

Q: With `COc1ccc(Cc2nccc3cc(OC)c(OC)cc23)cc1OC` as the compound, how does the Potency read?
A: 19.2 µM (active)

Q: Which Potency does the source give for `C[n+]1c2cc(N)ccc2cc2ccc(N)cc21` (tested in a mixture with another compound) here?
A: 4.82 µM (active)

Q: Which Potency does the source give for `CNCCCC12CCC(c3ccccc31)c1ccccc12` here?
A: inactive

Q: Which Potency does the source give for `C[C@]12CC[C@H](O)C[C@H]1CCC1C2CC[C@]2(C)[C@@H](c3ccc(=O)oc3)C[C@H]3O[C@]132` (some centres undefined) here?
A: 9.61 µM (active)

Q: Which Potency does the source give for `CC(C)C(=O)Oc1ccc(CO)cc1[C@H](CCN(C(C)C)C(C)C)c1ccccc1` here?
A: 27.1 µM (active)

Q: For `CCN(CC)CCNC(=O)c1c(C)[nH]c(/C=C2\C(=O)Nc3ccc(F)cc32)c1C`, which Potency is on record?
A: 17.1 µM (active)

Q: For `COc1cc2nccc(Oc3ccc(NC(=O)C4(C(=O)Nc5ccc(F)cc5)CC4)cc3)c2cc1OC`, which Potency is on record?
A: 21.5 µM (active)

Q: For `Cc1cc(C(C#N)c2ccc(Cl)cc2)c(Cl)cc1NC(=O)c1cc(I)cc(I)c1O` (centres undefined), which Potency is on record?
A: 30.4 µM (active)

Q: Which Potency does the source give for `COc1ccc2cc3[n+](cc2c1OC)CCc1cc2c(cc1-3)OCO2` here?
A: 17.1 µM (active)

Q: Which Potency does the source give for `COc1cccc2c1C(=O)c1c(O)c3c(c(O)c1C2=O)C[C@@](O)(C(=O)CO)CC3OC1CC(N2CCOC(OC)C2)C(O)C(C)O1` (some centres undefined) here?
A: 0.108 µM (active)

Q: Which Potency does the source give for `COc1cc(NS(C)(=O)=O)ccc1Nc1c2ccccc2nc2ccccc12` here?
A: 0.764 µM (active)

Q: Which Potency does the source give for `COc1cc([C@@H]2c3cc4c(cc3C(O[C@@H]3O[C@@H]5CO[C@@H](c6cccs6)OC5[C@H](O)[C@H]3O)C3COC(=O)[C@@H]32)OCO4)cc(OC)c1O` (some centres undefined) here?
A: 0.857 µM (active)

Q: For `CCCCCCCCCCCCCC[n+]1ccc(C)cc1`, which Potency is on record?
A: 1.92 µM (active)

Q: Which Potency does the source give for `COc1cccc2c1C(=O)c1c(O)c3c(c(O)c1C2=O)C[C@@](O)(C(C)=O)C[C@@H]3O[C@H]1C[C@H](N)[C@H](O)[C@H](C)O1` here?
A: 1.92 µM (active)

Q: For `COc1cc2nccc(Oc3ccc(NC(=O)NC4CC4)c(Cl)c3)c2cc1C(N)=O`, which Potency is on record?
A: 17.1 µM (active)

Q: With `C[C@@H](c1nc(-c2ccc(C#N)cc2)cs1)[C@](O)(Cn1cncn1)c1cc(F)ccc1F` as the compound, how does the Potency read?
A: 21.5 µM (active)

Q: With `CNC(=O)c1cc(Oc2ccc(NC(=O)Nc3ccc(Cl)c(C(F)(F)F)c3)c(F)c2)ccn1` as the compound, how does the Potency read?
A: 10.8 µM (active)

Q: With `N#CC(c1ccc(Cl)cc1)c1c(Cl)cc(-n2ncc(=O)[nH]c2=O)cc1Cl` (centres undefined) as the compound, how does the Potency read?
A: 10.8 µM (active)

Q: For `CC(C)C[C@H](NC(=O)[C@H](CCc1ccccc1)NC(=O)CN1CCOCC1)C(=O)N[C@@H](Cc1ccccc1)C(=O)N[C@@H](CC(C)C)C(=O)[C@@]1(C)CO1`, which Potency is on record?
A: 0.764 µM (active)

Q: Which Potency does the source give for `O=c1c(C2CC(c3ccc(-c4ccc(Br)cc4)cc3)Cc3ccccc32)c(O)sc2ccccc12` (centres undefined) here?
A: 15.2 µM (active)

Q: Which Potency does the source give for `C[C@@H]1CCO[C@H]2Cn3cc(C(=O)NCc4ccc(F)cc4F)c(=O)c(O)c3C(=O)N12` here?
A: 0.0054 µM (active)

Q: With `Oc1c(Cl)cc(Cl)c(Cl)c1Cc1c(O)c(Cl)cc(Cl)c1Cl` as the compound, how does the Potency read?
A: 2.71 µM (active)

Q: With `Cc1nnc(C(=O)NC(C)(C)c2nc(C(=O)NCc3ccc(F)cc3)c(O)c(=O)n2C)o1` as the compound, how does the Potency read?
A: 0.0171 µM (active)

Q: Which Potency does the source give for `CC(C)OC(=O)OCOP(=O)(CO[C@H](C)Cn1cnc2c(N)ncnc21)OCOC(=O)OC(C)C` here?
A: 0.0961 µM (active)

Q: With `O=c1ccc2ccccc2o1` as the compound, how does the Potency read?
A: inactive

Q: With `CC(C)OC(=O)[C@H](C)N[P@](=O)(CO[C@H](C)Cn1cnc2c(N)ncnc21)Oc1ccccc1` as the compound, how does the Potency read?
A: 0.242 µM (active)

Q: For `CC(=O)Oc1ccccc1C(=O)Nc1ncc([N+](=O)[O-])s1`, which Potency is on record?
A: 6.81 µM (active)

Q: For `CCc1c2c(nc3ccc(OC(=O)N4CCC(N5CCCCC5)CC4)cc13)-c1cc3c(c(=O)n1C2)COC(=O)[C@]3(O)CC`, which Potency is on record?
A: inactive

Q: With `CCCCCCCCCCCC[n+]1ccc2ccccc2c1` as the compound, how does the Potency read?
A: 1.92 µM (active)

Q: For `Nc1ccn([C@@H]2O[C@H](CO)[C@@H](O)C2(F)F)c(=O)n1`, which Potency is on record?
A: 0.171 µM (active)

Q: Which Potency does the source give for `CCC(C)(C)C(=O)O[C@H]1C[C@@H](C)C=C2C=C[C@H](C)[C@H](CC[C@@H]3C[C@@H](O)CC(=O)O3)[C@H]21` here?
A: 1.21 µM (active)

Q: For `CC(CN(C)C)CN1c2ccccc2CCc2ccccc21` (centres undefined), which Potency is on record?
A: inactive

Q: With `CC[C@@H]([C@H](C)O)n1ncn(-c2ccc(N3CCN(c4ccc(OC[C@@H]5CO[C@@](Cn6cncn6)(c6ccc(F)cc6F)C5)cc4)CC3)cc2)c1=O` as the compound, how does the Potency read?
A: 6.81 µM (active)

Q: For `CC(=O)N1CCN(c2ccc(OC[C@H]3CO[C@](Cn4ccnc4)(c4ccc(Cl)cc4Cl)O3)cc2)CC1`, which Potency is on record?
A: 19.2 µM (active)
